BAZ2B inh – inhibitors of human BAZ2B bromodomain. Q9UIF8. AID 504333. Potency, µM (highest dose often 114 µM), without a hit: at the highest dose activity change, negative = inhibition, hits mostly inhibitors. actives 4.4% (n = 360,000). AlphaScreen BAZ2B-H3K14Ac peptide displacement; further: on the % scale 0 is the no-effect control and ±100 the full control effect; nearly all actives have a fitted effect of over 60% in size
Target sequence (Q9UIF8 whole entry, looked up): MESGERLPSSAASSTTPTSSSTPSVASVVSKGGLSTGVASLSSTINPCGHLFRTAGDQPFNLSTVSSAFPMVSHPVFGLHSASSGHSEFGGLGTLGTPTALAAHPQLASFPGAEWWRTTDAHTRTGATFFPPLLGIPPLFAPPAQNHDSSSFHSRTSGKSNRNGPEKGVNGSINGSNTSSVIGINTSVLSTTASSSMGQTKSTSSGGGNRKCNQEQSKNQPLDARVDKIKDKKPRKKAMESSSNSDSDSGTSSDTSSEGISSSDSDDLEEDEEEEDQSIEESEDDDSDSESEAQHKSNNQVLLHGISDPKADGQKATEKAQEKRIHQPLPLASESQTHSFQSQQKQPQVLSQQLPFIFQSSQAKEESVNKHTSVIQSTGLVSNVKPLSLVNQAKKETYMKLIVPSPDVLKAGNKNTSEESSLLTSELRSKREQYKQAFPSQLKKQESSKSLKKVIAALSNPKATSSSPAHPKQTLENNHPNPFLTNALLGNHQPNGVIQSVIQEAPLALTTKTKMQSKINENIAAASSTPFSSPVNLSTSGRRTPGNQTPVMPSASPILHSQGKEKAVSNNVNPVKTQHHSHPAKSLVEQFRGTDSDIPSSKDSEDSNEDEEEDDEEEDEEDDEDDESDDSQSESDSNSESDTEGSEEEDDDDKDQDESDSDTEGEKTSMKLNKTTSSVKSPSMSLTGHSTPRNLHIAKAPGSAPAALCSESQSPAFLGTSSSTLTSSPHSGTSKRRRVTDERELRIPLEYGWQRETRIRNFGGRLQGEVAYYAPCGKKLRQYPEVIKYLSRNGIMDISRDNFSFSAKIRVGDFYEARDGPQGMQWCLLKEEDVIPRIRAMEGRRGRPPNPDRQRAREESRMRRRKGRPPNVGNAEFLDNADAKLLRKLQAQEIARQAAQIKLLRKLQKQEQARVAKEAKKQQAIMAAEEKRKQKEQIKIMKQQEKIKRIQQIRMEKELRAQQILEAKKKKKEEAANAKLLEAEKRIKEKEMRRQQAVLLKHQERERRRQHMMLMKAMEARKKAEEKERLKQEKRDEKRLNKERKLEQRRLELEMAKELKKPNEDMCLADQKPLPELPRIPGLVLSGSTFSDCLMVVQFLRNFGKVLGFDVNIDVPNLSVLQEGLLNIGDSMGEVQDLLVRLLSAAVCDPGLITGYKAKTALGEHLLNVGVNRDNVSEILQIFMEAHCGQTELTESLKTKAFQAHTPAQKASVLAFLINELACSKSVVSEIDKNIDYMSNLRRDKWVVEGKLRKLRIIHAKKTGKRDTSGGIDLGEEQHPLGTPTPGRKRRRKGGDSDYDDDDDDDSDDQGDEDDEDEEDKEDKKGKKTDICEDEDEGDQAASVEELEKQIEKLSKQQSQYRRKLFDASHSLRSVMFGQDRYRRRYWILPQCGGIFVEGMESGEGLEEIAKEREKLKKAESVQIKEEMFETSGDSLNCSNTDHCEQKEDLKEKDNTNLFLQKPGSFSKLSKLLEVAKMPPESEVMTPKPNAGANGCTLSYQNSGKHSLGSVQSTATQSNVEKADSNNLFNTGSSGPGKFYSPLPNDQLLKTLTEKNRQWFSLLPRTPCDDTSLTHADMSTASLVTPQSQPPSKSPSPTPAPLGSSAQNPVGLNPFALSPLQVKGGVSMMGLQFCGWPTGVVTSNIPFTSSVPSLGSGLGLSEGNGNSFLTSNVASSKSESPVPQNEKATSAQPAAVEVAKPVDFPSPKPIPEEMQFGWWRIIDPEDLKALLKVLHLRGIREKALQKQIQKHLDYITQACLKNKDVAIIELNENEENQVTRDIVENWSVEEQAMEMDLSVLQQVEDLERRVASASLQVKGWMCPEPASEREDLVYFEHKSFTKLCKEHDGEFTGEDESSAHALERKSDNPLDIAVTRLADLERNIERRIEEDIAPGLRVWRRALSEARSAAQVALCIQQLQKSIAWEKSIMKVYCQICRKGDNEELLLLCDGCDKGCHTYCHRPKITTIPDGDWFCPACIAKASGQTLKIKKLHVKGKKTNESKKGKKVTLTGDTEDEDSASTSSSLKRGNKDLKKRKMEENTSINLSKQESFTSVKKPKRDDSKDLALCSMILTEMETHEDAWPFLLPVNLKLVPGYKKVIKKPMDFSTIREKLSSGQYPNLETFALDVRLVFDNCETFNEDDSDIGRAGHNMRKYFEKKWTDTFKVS
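AlphaScreen luminescence quantifies BAZ2B engagement of H3K14Ac peptide; the protein and biotinylated peptide are both at 50 nM final, buffer PBS pH 7.4 with 0.01% Tween-20, all steps at room temperature.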
JMJD2A Tudor inh – JMJD2A Tudor domain (human) inhibition; actives 4.4% (n = 390,000); O75164; AlphaScreen JMJD2A-Tudor / H3K4me3 peptide binding; Potency, µM (top dose mostly 114 µM), for the others: top-dose activity change, negative = inhibition, most hits filed as inhibitors; further: on the % scale 0 is the no-effect control and ±100 the full control effect; nearly all actives have a fitted effect of over 50% in size
Sfp inh – Sfp phosphopantetheinyl transferase inhibition; Q9F4F7; Biochemical Sfp PPTase activity, qHTS; Potency, µM, for inactives: largest response in the series, negative = inhibition, hits mostly inhibitors; actives 3.5% (n = 310,000); AID 1490;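 further: the enzyme is Sfp with the accession as filed and its product quenches rhodamine fluorescence; 0% = enzyme reaction without inhibitor and -100% = no enzyme wells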
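Compounds were incubated with enzyme (final 15 nM) for 15 min at room temperature before substrate addition started the reaction. Fluorescence at 525 nm excitation, 598 nm emission was recorded immediately and after 30 minutes.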
G9a block – blocks human histone lysine methyltransferase G9a; G9a H3K9 monomethylation, AlphaScreen, 2 h; Potency, µM (highest dose often 102 µM), for inactives: top-dose activity, negative = inhibition, hits mostly inhibitors; AID 504332; actives 8.8% (n = 350,000); further: on the % scale 0 is the no-effect control and ±100 the full control effect; nearly all actives have a fitted effect of over 75% in size
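G9a (20 nM) was preincubated 15 min with compound, then reacted 2 h at room temperature with 500 nM biotin-H3K9 peptide and 20 µM SAM. Monomethyl-H3K9 detected by AlphaScreen using anti-H3K9me1 antibody.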
HP1b binding inh – HP1-beta chromodomain-methylated histone interaction inhibition; P83916; AlphaScreen HP1-beta / biotin-H3K9me3 peptide binding; Potency, µM (series often up to 114 µM), without a hit: top-dose activity change, negative = inhibition, hits mostly inhibitors; actives 0.56% (n = 390,000); further: nearly all actives have a fitted effect of over 70% in size
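AlphaScreen: HP1-beta (50 nM) preformed 30 min with biotin-H3(1-18)K9me3 peptide (50 nM) in PBS pH 7.4, 0.01% Tween-20. Compound added for 30 min at RT, then streptavidin donor/nickel chelate acceptor beads (10 ug/mL) for 30 min.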
Numbers without * were called inactive; ? = inconclusive; · = not tested or not shown; [ ] = another dose, or the depositor's remark. Compounds with a hit are over-represented: about 12% of the library has one in this group of screens. The call rests on the fitted dose curve; in most records, active means well fitted curve in the direction sought with a large enough effect; inconclusive means small, poorly fitted or top-dose-only effect, or another doubt; inactive means no such curve, though single readings can be large; an effect the other way counts as inactive or inconclusive. Potency means the concentration at half of the fitted maximal effect.

SMILES	BAZ2B inh	JMJD2A Tudor inh	Sfp inh	G9a block	HP1b binding inh
COc1cc(C(C)=O)ccc1OCCN1CCC(Cc2ccccc2)CC1	32µM*	1.6µM*	-25%	?	45µM*
CN(C)C=Nc1nonc1-c1ncn[nH]1	-10%	2.5µM*	?	22µM*	10%
CN(C(=O)COC(=O)COc1ccccc1F)C1CCS(=O)(=O)C1 (stereo not drawn)	8%	-5%	7%	17%[59 µM]	24%
C=CCN1/C(=C(\C#N)C2=NS(=O)(=O)c3ccccc32)N(C)c2ccccc21	-4%	-5%	-7%	?	11%
CN(C)c1ccc(Nc2ncnc3ccc(Br)cc23)cc1	45µM*	45µM*	?	10µM*	?
COC(=O)[C@@H]1Cc2c([nH]c3ccccc23)C2CCC(=O)N21 (stereo partly drawn)	-16%	-21%	17%	?	-32%
CC(C)(C)n1cnc2cc(NCc3cccs3)ccc21	-36%	-30%	12%	-2%[59 µM]	-5%
COc1cc(/C=C2/SC(=S)N(CCC(=O)Nc3ccc(C(=O)O)cc3)C2=O)cc(OC)c1OC	?	?	-17%	·	6%
O=C(NCCc1ccccc1)c1ccc(NC(=O)C2CCCCC2)cc1	·	-14%	·	·	37%
CNC(=O)CN1C(=O)c2cccc3cccc1c23	11%	3%	-3%	12%[12.7 µM]	24%
CC1C(=O)C(C)(C)C(=O)OC1c1ccc([N+](=O)[O-])cc1 (stereo not drawn)	-14%	2%	2%	50µM*	48%
COc1ccc(-c2nnc3ccc(SCC(=O)N4CCCCCC4)nn23)cc1OC	7%	-28%	17%	?	34%
Cc1ccccc1-c1nc(C#N)c(N2CCC(C)CC2)o1	?	?	-8%	35µM*	?
O=C(NNS(=O)(=O)c1ccc(Cl)cc1)c1sccc1-n1cccc1	-36%	13µM*	5%	?	-4%
O=C1ON=C(c2ccccc2)/C1=C/c1ccc(OS(=O)(=O)c2ccccc2)cc1	50µM*	79µM*	-27%	8.9µM*	?
OCCN(CC#CC(O)(c1ccccc1)c1ccccc1)CCO	?	-4%	6%	32µM*	21%
O=C(NC1(C(F)(F)F)NC(=O)N(c2ccc(F)cc2)C1=O)c1ccncc1 (stereo not drawn)	8%	-26%	-10%	4%[59 µM]	1%
Cn1c(=O)c2cc(S(=O)(=O)NCCC(=O)N3CC=C(c4ccccc4)CC3)ccc2n(C)c1=O	-25%	-5%	8%	-23%	29%
CCC/C(=N\NC(=O)c1ccc(OC)c(OC)c1)c1ccccc1	·	7%	8%	79µM*	45%
Cc1sc(NC(=O)c2ccco2)c(C(=O)c2ccc(Cl)cc2)c1C	?	?	40µM*	22µM*	?
CC1CCN(CC(=O)NC2CCCCC2)CC1	-37%	-10%	6%	?	14%
Cc1ccc(C(=O)C2=C(O)C(=O)N(c3ncccn3)C2c2ccc(Cl)cc2)o1 (stereo not drawn)	11%	-36%	-16%	10µM*	32%
Cc1ccc(N2CCN(C(=O)C3CCC(CNS(=O)(=O)c4ccc(Br)s4)CC3)CC2C)cc1 (stereo not drawn)	0%	-7%	·	-21%[59 µM]	13%
CC1(C)Cc2ccccc2C(N/N=C/c2cccc(F)c2)=N1	-7%[57.1 µM]	?	8%	40µM*	58%
CCOc1cc(C2C(C(=O)c3ccco3)=C(O)C(=O)N2CC2CCCO2)ccc1O (stereo not drawn)	-20%	-16%	4%	45µM*	0%
SMILES	BAZ2B inh	JMJD2A Tudor inh	Sfp inh	G9a block	HP1b binding inh
CCc1ccccc1NC(=S)N1CCC(NC(=O)c2ccc(OC)cc2)CC1	-2%	-1%	26%	-5%[0.501 µM]	21%
Cc1ccccc1Nc1c(-c2ccc(N3CCOCC3)cc2)nc2ccc(Br)cn12	?	?	·	7.1µM*	?
Cc1c(C)n(C)c2ccc(C(=O)NCCCN3CCCCC3C)cc12 (stereo not drawn)	?	?	-6%	-8%	33%
C#CCOCCOCCOCCNc1nc(N2CCN(C(=O)[C@H](CCC(=O)O)n3cc(C(N)CO)nn3)CC2)nc(N2CCN(C(=O)[C@H](Cc3cc4ccccc4[nH]3)n3cc(C(N)[C@H](C)CC)nn3)CC2)n1 (stereo partly drawn)	50µM*	45µM*	?	-1%[12.7 µM]	13%
COc1ccccc1C(=O)NCCC(=O)N(C)CC(=O)Nc1ccccc1Br	9%	1%	·	-21%	31%
CCN1C(=O)[C@H]2[C@H]3CN=C(SCC4CC4)N3[C@@](Cc3ccccc3)(C(=O)OC)[C@H]2C1=O	·	89µM*	·	·	9%
O=C1C(Cl)=C(NCCCO)C(=O)c2ccccc21	?	-30%	0%	28%[2.33 µM]	?
CCOC(=O)c1c(CN2CCN(C)CC2)oc2ccc(O)cc12	?	-20%	0%	50µM*	31%
Cc1ccc(NC(=S)N(CCN(C)C)Cc2cccs2)c(C)c1	-24%	-5%	32µM*	40µM*	-7%
COc1cc(C(=O)Nc2ccc(N(C)C)cc2)cc(OC)c1OC	?	?	2%	45µM*	-5%
O=S(=O)(c1cccc(Br)c1)N1CCN(S(=O)(=O)c2ccc3c(c2)OCCO3)CC1	·	-12%	·	·	36%
CN(c1ccccc1)S(=O)(=O)c1ccc(Cl)c(C(=O)Nc2nc3ccccc3[nH]2)c1	6%	-26%	12%	9%[59 µM]	30%
CCn1c(=O)c(C(=O)NCc2cccnc2)c(O)c2ccccc21	29%	40µM*	8%	6%[59 µM]	18%
COc1ccc(C)cc1NC(=O)CSc1nnc(-c2ccco2)n1Cc1ccco1	-36%	?	-19%	56µM*	-19%
CCn1c(COc2ccc(C(C)C)cc2)nnc1SCC(=O)Nc1nccs1	-18%	-9%	19%	10µM*	24%
O=C(CSc1ncnc2nc[nH]c12)c1ccc(Cl)cc1	?	18µM*	50µM*	·	-36%
CCOC(=O)N1CCN(C/C(Cl)=C/c2ccccc2)CC1	?	1.8µM*	?	·	50µM*
Cc1ccc(-n2c(C)cc(C3=NNC(=NC4CC4)SC3)c2C)cc1C	50µM*	50µM*	-29%	45µM*	?
COc1cc2c(cc1CN1CCN(C(=O)c3cc(OC)c(OC)c(OC)c3)CC1)OCO2	56µM*	25µM*	-14%	11µM*	-38%
Cc1ccc(CNC(=O)C2CCN(S(=O)(=O)c3cccnc3)CC2)cc1	0%	-6%	0%	·	53%
O=C(NC1=NCCS1)c1cc(-c2ccc(-c3ccccc3)cc2)nc2ccccc12	7%	-12%	-5%	-7%[59 µM]	25%

Screening results: PubChem, National Center for Advancing Translational Sciences (NCATS)
